Laboratory results taken from PubChem BioAssay (NCATS).
Results filed as inconclusive are left out. Where a call stands in place of a potency, no number is given. Calls of active or inactive are those of the source. Calls come from the whole dose curve; as a rule, active = well fitted curve in the direction sought with a large enough effect; inconclusive = small, poorly fitted or top-dose-only effect, or another doubt; inactive = no such curve, though single readings can be large; an effect the other way counts as inactive or inconclusive.

Tests used:
[1] = test system: WaGa; test: qHTS assay to identify novel small-molecules to repurpose for Merkel cell carcinoma treatment (AID 1296009); conditions: MCC and control cell lines, CellTiter-Glo viability, 72 h; series mostly up to 46 µM; note: nearly all actives have a fitted effect of over 60% in size
Outline: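 72 hr, 37 degree celsius; NPC 8-pt / MIPE 11-pt dose response; compound pinned in DMSO; CellTiter-Glo, 10 min RT, luminescence; normalized to no-cell and DMSO controls.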

[2] = test system: C33A; test: Primary qHTS to identify gynecologic anti-cancer compounds using libraries of approved drugs and bioactive compounds (AID 1345084); conditions: Gynecologic cancer cell panel viability, ATPlite luminescence, 48 h; series mostly up to 57.5 µM; note: nearly all actives have a fitted effect of over 55% in size
Outline: (§1)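 Cytotoxicity screen measuring ATP content by luciferase luminescence. Each compound is applied at five concentrations for 48 h at 37 C with 5% CO2.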

[3] = test system: CASKI; test: as above; conditions: Gynecologic cancer cell panel viability, ATPlite luminescence, 48 h; series mostly up to 57.5 µM
Outline: as §1

[4] = test system: Es-2; test: as above; conditions: Gynecologic cancer cell panel viability, ATPlite luminescence, 48 h; series mostly up to 57.5 µM
Outline: as §1

[5] = test system: HeLa; test: as above; conditions: Gynecologic cancer cell panel viability, ATPlite luminescence, 48 h; series mostly up to 57.5 µM
Outline: as §1

[6] = test system: Hek293T; test: as above; conditions: Gynecologic cancer cell panel viability, ATPlite luminescence, 48 h, control line for the selectivity index; series mostly up to 57.5 µM
Outline: as §1

[7] = test system: JEG-3; test: as above; conditions: Gynecologic cancer cell panel viability, ATPlite luminescence, 48 h; series mostly up to 57.5 µM
Outline: as §1

[8] = test system: OV90; test: as above; conditions: Gynecologic cancer cell panel viability, ATPlite luminescence, 48 h; series mostly up to 57.5 µM
Outline: as §1

[9] = test system: PA-1; test: as above; conditions: Gynecologic cancer cell panel viability, ATPlite luminescence, 48 h; series mostly up to 57.5 µM
Outline: as §1

[10] = test system: CAOV3; test: as above; conditions: Gynecologic cancer cell panel viability, ATPlite luminescence, 48 h; series mostly up to 57.5 µM
Outline: as §1
Potency is the fitted concentration of half-maximal effect.

Compound | Potency [1] | Potency [2] | Potency [3] | Potency [4] | Potency [5] | Potency [6] | Potency [7] | Potency [8] | Potency [9] | Potency [10]
O=C(Oc1ccc([N+](=O)[O-])cc1)N1CCN(Cc2cccc(Oc3ccccc3)c2)CC1 | inactive | inactive | inactive | inactive | inactive | inactive | inactive | inactive | inactive | 
c1cc2ccc3cccc4ccc(c1)c2c34 | inactive | inactive | inactive | inactive | inactive | inactive | inactive | inactive | inactive | 
O=[N+]([O-])/N=C1\NCCN1Cc1ccc(Cl)nc1 | inactive | inactive | inactive | inactive | inactive | inactive | inactive | inactive | inactive | 
CCCCOC(=O)c1ccccc1C(=O)OCc1ccccc1 | inactive | inactive | inactive | inactive | inactive | inactive | inactive |  | inactive | inactive
COC(=O)c1cncn1C(C)c1ccccc1 (centres undefined) | inactive | inactive | inactive | inactive | inactive | inactive | inactive | inactive | inactive | 
CC(=O)[O][Hg][c]1ccccc1 | 0.473 µM (active) | 5.62 µM (active) | 4.47 µM (active) | 6.31 µM (active) | 14.1 µM (active) | 7.08 µM (active) | 5.01 µM (active) | 12.6 µM (active) | 3.16 µM (active) | 
CCNC(=O)C[C@@H]1N=C(c2ccc(Cl)cc2)c2cc(OC)ccc2-n2c(C)nnc21 | 5.9 µM (active) | inactive | inactive |  |  |  |  |  | 0.891 µM (active) | inactive
CC(O)CN1CCN(CC(=O)[O-])CCN(CC(=O)[O-])CCN(CC(=O)[O-])CC1.[Gd+3] (centres undefined) | inactive | inactive | inactive | inactive | inactive | inactive | inactive | inactive | inactive | inactive
CC1=C(C(=O)O)N2C(=O)[C@@H](N)[C@H]2SC1 | inactive | inactive | inactive | inactive | inactive | inactive | inactive | inactive | inactive | 
CCc1c(C(=O)C(N)=O)c2c(OCC(=O)O)cccc2n1Cc1ccccc1 | inactive | inactive | inactive | inactive | inactive | inactive | inactive | inactive | inactive | 
CCCCCCCCCC(CC)c1ccc(S(=O)(=O)O)cc1 (centres undefined) | inactive | inactive | inactive |  | inactive | inactive | inactive |  | inactive | inactive
Oc1ccc2c3c1O[C@H]1[C@@H](O)C=C[C@H]4[C@@H](C2)NCC[C@@]341 | 25 µM (active) | inactive | inactive | inactive | inactive | inactive | inactive | inactive | inactive | 
Cc1cc(O)ccc1Cl | inactive | inactive | inactive | inactive | inactive | inactive | inactive |  | inactive | 
Cc1[nH]nc2ccc(-c3cncc(OC[C@@H](N)Cc4c[nH]c5ccccc45)c3)cc12 | 0.833 µM (active) | 0.316 µM (active) | 2.82 µM (active) | 1.78 µM (active) | 0.891 µM (active) | 0.631 µM (active) | 2.82 µM (active) | 5.62 µM (active) | 0.794 µM (active) | 
COc1ccc(N(C(=O)Oc2c(C)cccc2C)c2ccnc(Nc3ccc(N4CCN(C)CC4)cc3)n2)c(OC)c1 |  |  | inactive |  |  | inactive | inactive | inactive |  | 
CCCCCCCCCCCCCCCC[N+](C)(C)C | 2.37 µM (active) |  | 20 µM (active) |  |  |  |  |  |  | 
CC(C)[C@]12O[C@H]1[C@@H]1O[C@]13[C@]1(O[C@H]1C[C@H]1C4=C(CC[C@@]13C)C(=O)OC4)[C@@H]2O |  | 0.708 µM (active) | 0.199 µM (active) | 0.1 µM (active) | 0.158 µM (active) |  |  |  | 0.1 µM (active) | 
O=S(=O)(O)C(F)(F)C(F)(F)C(F)(F)C(F)(F)C(F)(F)C(F)(F)C(F)(F)C(F)(F)F |  | inactive | inactive | inactive | inactive | inactive | inactive | inactive | inactive | 
O=C(O)CCCOc1ccc(Cl)cc1Cl |  | inactive | inactive | inactive | inactive | inactive | inactive | inactive | inactive | 
S=C(SSC(=S)N1CCCCC1)N1CCCCC1 |  |  | inactive |  | inactive | 17.8 µM (active) |  | 10 µM (active) |  | 
C=CC(=O)NCNC(=O)C=C |  | inactive | inactive | inactive | inactive | inactive | inactive | inactive | inactive | 
CCN1CCN(C(=O)Cc2ccc(Nc3ncc(F)c(Nc4ccc(C(=O)Nc5ccccc5Cl)cc4)n3)cc2)CC1 |  | inactive | inactive |  | 8.91 µM (active) | 25.1 µM (active) | inactive | inactive | 25.1 µM (active) | 
CO/C=C(/C(=O)OC)c1ccccc1Oc1cc(Oc2ccccc2C#N)ncn1 |  |  |  | 31.6 µM (active) |  | 17.8 µM (active) |  | 17.8 µM (active) |  | 
Nc1ccc(Cl)cc1N |  |  |  | inactive | inactive | inactive | inactive |  | inactive | inactive
Cc1ccccc1-n1c(Cn2ncc3c(N)ncnc32)nc2cccc(C)c2c1=O |  | inactive | inactive | inactive | inactive | inactive | inactive | inactive | inactive | 
CCOP(=O)(NC(C)C)Oc1ccc(SC)c(C)c1 (centres undefined) |  | inactive | inactive | inactive | inactive | inactive | inactive |  | inactive | inactive
Cc1ccccc1-n1c(Cn2cnc3c(N)ncnc32)nc2cccc(C)c2c1=O |  | inactive | inactive | inactive | inactive | inactive | inactive | inactive | inactive | inactive

Compound | Potency [1] | Potency [2] | Potency [3] | Potency [4] | Potency [5] | Potency [6] | Potency [7] | Potency [8] | Potency [9] | Potency [10]
CCNC(=O)CC1N=C(c2ccc(Cl)cc2)c2cc(OC)ccc2-n2c(C)nnc21 (centres undefined) |  | inactive | inactive | inactive | inactive | inactive | inactive | inactive | inactive | 
CC(Cc1ccc(O)cc1)NCC(O)c1cc(O)cc(O)c1 (centres undefined) | inactive |  | inactive | inactive | inactive | inactive | inactive |  | inactive | 
CC(C)(C)C(O)C(Oc1ccc(Cl)cc1)n1cncn1 (centres undefined) |  | inactive | inactive | inactive | inactive | inactive | inactive |  | inactive | inactive
C/C=C(/C)C(=O)O[C@H]1C(C)=C2[C@H]([C@@H]1OC(=O)CCCCCCC)[C@@](C)(OC(C)=O)C[C@H](OC(=O)CCC)[C@@]1(O)[C@H]2OC(=O)[C@@]1(C)O |  | 20 µM (active) |  | 0.316 µM (active) | 0.447 µM (active) |  | 0.447 µM (active) |  | 0.158 µM (active) | 
O=S(=O)(c1ccc(Cl)cc1)c1ccc(Cl)cc1 |  | inactive | inactive | inactive | inactive | inactive | inactive |  | inactive | inactive
CCO/N=C(\CC)C1=C(O)CC(c2c(C)cc(C)cc2C)CC1=O (centres undefined) |  | inactive | inactive | inactive | inactive | inactive |  | inactive | inactive | inactive
CC(C)Oc1cccc(NC(=O)c2ccccc2C(F)(F)F)c1 | 38.6 µM (active) |  | inactive |  |  |  | inactive | 31.6 µM (active) |  | 
C=CCC1=C(C)C(OC(=O)C2C(C=C(C)C)C2(C)C)CC1=O (centres undefined) |  | inactive | inactive | inactive | inactive | inactive | inactive | inactive |  | 
Cc1c(C(=O)Nc2cccc(C(F)(F)F)c2)cc(-c2ccccc2)n1CCCN1CCOCC1 |  | inactive |  | inactive | inactive | inactive | inactive | inactive | inactive | 
O=[N+]([O-])c1c2ccccc2cc2ccccc12 |  | inactive | inactive | inactive |  | inactive | inactive | inactive | inactive | 
CC1(N2CCC(n3c([C@@H]4CCCNC4)nc4ccccc43)CC2)CCCCCCC1 |  |  |  | 22.4 µM (active) |  |  | 11.2 µM (active) | 12.6 µM (active) | 15.8 µM (active) | 8.91 µM (active)
CC1(C)CC/C(=C/c2ccc(Cl)cc2)C1(O)Cn1cncn1 (centres undefined) |  | inactive | inactive | inactive | inactive | inactive | inactive |  | inactive | 
O=C(Nc1ccccc1-c1ccc(Cl)cc1)c1cccnc1Cl |  | inactive | inactive | inactive | inactive | inactive | inactive |  | inactive | inactive
COc1ccc(C(c2ccc(OC)cc2)C(Cl)(Cl)Cl)cc1 |  | inactive |  | inactive |  | inactive | inactive |  | inactive | 
CCCN(CCC)c1c([N+](=O)[O-])cc(S(N)(=O)=O)cc1[N+](=O)[O-] |  | 35.5 µM (active) |  |  |  |  | inactive |  |  | 
CCOC(=O)Nc1ccc(NCc2ccc(F)cc2)cc1N |  | inactive | inactive | inactive | inactive | inactive | inactive | inactive | inactive | 
Nc1ccc(N=Nc2ccccc2)cc1 |  |  |  |  |  |  |  | 39.8 µM (active) |  | 35.5 µM (active)
O=[N+]([O-])c1cc([N+](=O)[O-])c2ccccc2c1 |  |  | inactive | inactive |  | inactive | inactive | inactive | inactive | 
S=C(NC1CCCCC1)N1CCC(c2cnc[nH]2)CC1 |  | inactive | inactive | inactive | inactive | inactive | inactive | inactive | inactive | inactive
COc1nn(CSP(=S)(OC)OC)c(=O)s1 |  | inactive | inactive |  | inactive | inactive | inactive | inactive |  | 
CC(C)(C)NC[C@H](O)c1ccc(O)cc1Cl | inactive |  | inactive | inactive | inactive | inactive | inactive | inactive |  | 
ClC1=C(Cl)[C@]2(Cl)[C@@H]3[C@@H]4C[C@@H]([C@H]5O[C@@H]45)[C@@H]3[C@@]1(Cl)C2(Cl)Cl |  | inactive | inactive | inactive | inactive | inactive | inactive |  | inactive | 
COC1=C[C@@H]2[C@@H]3Cc4ccc(OC)c(O)c4[C@]2(CCN3C)CC1=O |  | inactive | inactive | inactive | inactive | inactive | inactive | inactive | inactive | inactive
Nc1ccc([N+](=O)[O-])cc1 |  | inactive | inactive |  | inactive | inactive | inactive | inactive | inactive | inactive
CN1CCN(c2ccc([N+](=O)[O-])c3no[n+]([O-])c23)CC1 |  | inactive | inactive | inactive | inactive | inactive | inactive | inactive | inactive | inactive
CC(=O)NCCc1c[nH]c2ccccc12 |  | inactive | inactive | inactive | inactive | inactive | inactive | inactive | inactive | inactive
CCC1(CCC(C)C)C(=O)NC(=O)NC1=O |  | inactive | inactive | inactive |  | inactive | inactive | inactive | inactive | 
